FBPA Giardia inh: Giardia lamblia aldolase inhibition. AID 2451. purified Giardia FBPA. 290,000 tested, 0.71% active. Potency, µM (series often up to 59.6 µM), for the others: at the highest dose activity, negative = inhibition, hits mostly inhibitors; also: potency is read from the fitted curve at half-maximal effect; nearly all actives have a fitted effect of over 55% in size
Target sequence (A8B2U2 whole entry, looked up): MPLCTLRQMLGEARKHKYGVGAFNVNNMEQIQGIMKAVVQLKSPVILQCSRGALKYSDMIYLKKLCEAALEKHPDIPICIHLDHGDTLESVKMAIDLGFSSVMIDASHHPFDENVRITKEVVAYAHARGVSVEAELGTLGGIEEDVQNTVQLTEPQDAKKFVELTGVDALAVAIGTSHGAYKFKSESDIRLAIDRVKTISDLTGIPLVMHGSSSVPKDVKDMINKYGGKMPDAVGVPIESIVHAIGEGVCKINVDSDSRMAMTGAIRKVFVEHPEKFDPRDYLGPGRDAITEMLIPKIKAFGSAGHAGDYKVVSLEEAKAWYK
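Giardia FBPA (40 nM reagent) was preincubated 10 min at RT with compound (up to 57.5 uM final), then substrate plus GAPDH/TPI/NAD/arsenate coupling system with diaphorase/resazurin was added; resorufin fluorescence (525/598 nm) was read after 20 min.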
HCV inh: inhibitors of hepatitis C virus infection | 340,000 tested, 3.4% active | Potency, µM (top dose mostly 41.8 µM), for the others: at the highest dose activity change, negative = inhibition, actives largely listed as inhibitors | Huh7.5.1 HCVcc-Cre infection, luciferase reporter, 44 h; also: potency is read from the fitted curve at half-maximal effect
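Whole-lifecycle infectious HCVcc-Cre system; cells 1,000/well, compound then virus (~0.5 moi) added 4 h after plating, 44 h culture. Luciferase read 15 sec following 15 min substrate incubation, room temp.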
Vaccinia mCherry: vaccinia inhibition (mCherry reporter); Vaccinia virus mCherry reporter infection, fluorescence; Potency, µM (highest dose often 36.5 µM), without a hit: top-dose activity change, negative = inhibition, actives largely listed as inhibitors; 310,000 tested, 0.63% active; AID 720579; calls by dose curve; tested in A549 cells; also: potency is read from the fitted curve at half-maximal effect; nearly all actives have a fitted effect of over 35% in size
Vaccinia Venus: vaccinia inhibition (Venus reporter). Vaccinia virus Venus reporter expression, fluorescence. Potency, µM (highest dose often 36.5 µM), for the others: at the highest dose activity change, negative = inhibition, usual class: inhibitors. 330,000 tested, 0.46% active; calls by dose curve; tested in A549 cells; also: potency is read from the fitted curve at half-maximal effect; nearly all actives have a fitted effect of over 30% in size
HCMV antiviral: human cytomegalovirus inhibition; AID 1259415; activity change, negative = inhibition, % at 57.5 µM; 410,000 tested, 4.5% active; HFF cells, HCMV-luciferase reporter, 72 h; hits give low values; in the data active = activity change below about -60%; inconclusive = no clear call, values can overlap the other calls; inactive = above about -39%
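Steps: HFFs plated, 16 h 37C; compounds added; HCMV-luciferase added to MOI 1 PFU/cell; 72 h 37C; OneGlo reagent, 5 min room temperature; luminescence read, normalized to controls.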
FMDV inh: foot and mouth disease virus antiviral activity; FMDV antiviral cell-based qHTS; Potency, µM (titrated, usually from 57.9 µM), for inactives: at the highest dose activity change, negative = inhibition, usual class: inhibitors; 410,000 tested, 1.2% active; calls by dose curve; tested in HEK293T cells; also: read-out not given here; potency is read from the fitted curve at half-maximal effect; nearly all actives have a fitted effect of over 45% in size
* marks the source's active call; other numbers are inactive results. This is a sample that favours compounds with a hit; in the whole collection about 7.5% have one here. Unless noted, calls follow the shape of the dose curve; as a rule, active = well fitted curve in the direction sought with a large enough effect; inconclusive = small, poorly fitted or top-dose-only effect, or another doubt; inactive = no such curve, though single readings can be large; an effect the other way counts as inactive or inconclusive. % is scaled to controls: 0 for no effect and ±100 for the full control effect.

CC(C)N(C(=S)Nc1ccc(S(=O)(=O)N2CCOCC2)cc1)c1ccccc1 was read as HCV inh 22.4%, Vaccinia mCherry -13.8%, Vaccinia Venus 10.8%, HCMV antiviral -31.0 and FMDV inh -2.6%.
O=C(Nc1ccc(S(=O)(=O)NC2=NCCCCC2)cc1)c1ccc(Cl)c([N+](=O)[O-])c1 was read as HCV inh inconclusive, HCMV antiviral inconclusive and FMDV inh -1.6%.
For CCCCC(=O)OCC(=O)C1(O)Cc2c(O)c3c(c(O)c2C(OC2CC(NC(=O)C(F)(F)F)C(O)C(C)O2)C1)C(=O)c1c(OC)cccc1C3=O (stereo not given) the results were HCV inh 3.55µM*, Vaccinia mCherry 374.0%, Vaccinia Venus inactive, HCMV antiviral -98.4* and FMDV inh -2.6%.
`Cc1cccc[n+]1CC(=O)/C=C1\N(C)c2ccccc2C1(C)C` gave FBPA Giardia inh -3.6%, HCV inh -30.2%, Vaccinia mCherry -1.4%, Vaccinia Venus 49.0%, HCMV antiviral -94.5* and FMDV inh inconclusive.
Screening Cc1ccc(Nc2cc(C)nn2-c2nc(C)cc(C)n2)cc1 returned FBPA Giardia inh 10.9%, HCV inh inconclusive, Vaccinia mCherry -7.2%, Vaccinia Venus inconclusive, HCMV antiviral inconclusive and FMDV inh 0.0%.
For COc1ccccc1CNC(=O)Cn1ncc2c3ccccc3n(Cc3ccccc3C)c2c1=O the results were Vaccinia mCherry -10.3%, Vaccinia Venus inconclusive, HCMV antiviral -8.0 and FMDV inh -3.3%.
`Oc1c(C(Nc2ccccn2)c2ccccn2)ccc2cccnc12` (stereo not given) gave FBPA Giardia inh inconclusive, HCV inh inconclusive, Vaccinia mCherry inconclusive, Vaccinia Venus 10µM*, HCMV antiviral -85.4* and FMDV inh -20.4%.
CCCn1cc(CN2CCCC(C(=O)c3ccc4c(c3)OCO4)C2)c(C)n1 (stereo not given) was read as FBPA Giardia inh -5.0%, HCV inh -10.0%, HCMV antiviral 0.0 and FMDV inh -8.9%.
`CN1CC(=O)N(CC(=O)Nc2ccc(N3CCOCC3)cc2)C1=O` gave HCV inh 3.8%, HCMV antiviral -35.7 and FMDV inh 23.1%.
Screening COc1ccc2c(Sc3ccccc3)c(C(=O)NCc3ccc(OC(C)C)cc3)[nH]c2c1 returned Vaccinia mCherry inactive, Vaccinia Venus -9.9%, HCMV antiviral 20.5 and FMDV inh 0.0%.
Screening C=CCOc1c(Cl)cc(CNc2ccc(N(C)C)cc2)cc1OC returned FBPA Giardia inh 4.46µM*, HCV inh inconclusive, HCMV antiviral inconclusive and FMDV inh -17.0%.
`O=C(CCS(=O)(=O)c1ccccc1)N(CCCN1CCOCC1)c1nc2c(F)cccc2s1` gave HCV inh inconclusive, Vaccinia mCherry -4.5%, Vaccinia Venus inconclusive, HCMV antiviral inconclusive and FMDV inh 39.8µM*.
`COC(=O)c1ccc(COc2ccc(/C=N/Nc3cccc(C(=O)O)c3)cc2)cc1` gave FBPA Giardia inh 3.6%, HCV inh 30.3%, HCMV antiviral 0.0 and FMDV inh -28.7%.
For NC(=O)[C@@H]1CCCN1C(=O)CCN1Cc2ccccc2OC(c2ccccc2F)C1 (stereo not given in full) the results were Vaccinia mCherry -10.6%, Vaccinia Venus -7.1% and FMDV inh -10.3%.
Screening CSc1nccc(Oc2cccc(C#N)c2)n1 returned FBPA Giardia inh 0.2%, HCV inh 1.8%, Vaccinia mCherry inactive, Vaccinia Venus -9.2%, HCMV antiviral -61.3* and FMDV inh -24.2%.
`CCCCn1c(NC(=O)c2ccco2)c(S(=O)(=O)c2ccc(C)cc2)c2nc3ccccc3nc21` gave FBPA Giardia inh inconclusive, HCV inh -3.8%, Vaccinia mCherry -8.2%, Vaccinia Venus 18.2%, HCMV antiviral 1.3 and FMDV inh -15.1%.
For CC(C)CC1(C)NC(=O)N(CC(=O)Nc2cccc(S(=O)(=O)N(C)c3ccccc3)c2)C1=O (stereo not given) the results were FBPA Giardia inh -10.4%, HCV inh inconclusive, Vaccinia mCherry -16.7%, Vaccinia Venus -17.1%, HCMV antiviral -12.3 and FMDV inh -29.5%.
`O=C(O)c1ccc(/C=N/Nc2ncc(Cl)cc2Cl)cc1` gave FBPA Giardia inh inconclusive, HCV inh 23.7%, HCMV antiviral -38.9 and FMDV inh 44.0%.
